MCF10A rerep: DNA re-replication induction in MCF 10a cells; MCF 10A DNA re-replication, Hoechst nuclear intensity, 48 h; Potency, µM (highest dose often 46.1 µM), inactives show top-dose activity, positive = re-replication, actives largely listed as activators; actives 2.9% (n = 350,000); AID 624296; note: % of control where 0% means no effect; nearly all actives have a fitted effect of over 50% in size
KB-3-1 tox: KB-3-1 parental cell cytotoxicity. actives 1.4% (n = 400,000). AID 1347075. KB-3-1 viability, CellTiter-Glo ATP luminescence, 72 h. Potency, µM (titrated, usually from 46.1 µM), most hits filed as cytotoxic; note: % is set by controls: 0 for no effect and ±100 for the full control effect; nearly all actives have a fitted effect of over 60% in size
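Viability of parental KB-3-1 cells, measured by CellTiter-Glo luminescence, followed a 72 h incubation at 37 °C with pinned compounds in phenol-red-free DMEM containing 10% FBS.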
HT1080 IDH1KD tx: toxicity to HT-1080 IDH1 knockdown cells (counter line); Potency, µM (series often up to 46.1 µM), for the others: top-dose activity, negative = toxicity, most hits filed as cytotoxic; HT-1080 IDH1 knockdown viability, ATP luminescence, 48 h; actives 2% (n = 360,000);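 note: 0% = DMSO wells and -100% = cell-free medium wells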
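In this qHTS, HT-1080 cells depleted of IDH1 are exposed for 48 h at 37 °C to compound titrations. Toxicity is scored from CellTiter-Glo luminescence, with DMSO as full viability and medium alone as none.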
HT1080-NT tox: kills 2HG-producing HT-1080-NT fibrosarcoma cells. HT-1080-NT fibrosarcoma viability, CellTiter-Glo ATP luminescence, 48 h. actives 1.6% (n = 360,000). Potency, µM (doses to about 46.1 µM), without a hit: at the top dose activity, negative = less viability, hits mostly cytotoxic;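 note: NT is the 2HG producing partner of a matched IDH1 knockdown line; 0% = DMSO-treated cells and -100% = media-only wells without cells; nearly all actives have a fitted effect of over 55% in size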
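Viability by CellTiter-Glo luminescence after 48 h compound exposure at 37C of HT-1080-NT cells (750/well, RPMI, 5% FBS). % activity scaled between DMSO wells and medium-only wells, then curve-fitted and categorized by curve class.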
SW480 rerep: DNA re-replication induction in SW480 cells | SW480 DNA re-replication, Hoechst DNA content imaging, 48 h | Potency, µM (series often up to 46.1 µM), for the others: top-dose re-replication activation, actives largely listed as activators | actives 1.8% (n = 340,000); note: % of control where 0% means no effect; nearly all actives have a fitted effect of over 55% in size
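Cells (250 per well) received 23 nL compound or DMSO by pin tool and were kept 48 hr at 37 C, 5% CO2. Nuclei were then stained with Hoechst for 40 min and scanned for DNA content.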
KB-V1 MDR tox: kills drug-selected multidrug resistant KB-V1 cells; AID 1347076; actives 3.4% (n = 400,000); KB-V1 MDR cells viability, CellTiter-Glo, 72 h; Potency, µM (top dose mostly 46.1 µM), most hits filed as cytotoxic; note: % is set by controls: 0 for no effect and ±100 for the full control effect; nearly all actives have a fitted effect of over 60% in size
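Potencies derive from concentration-effect curves fitted to normalized luminescence (CellTiter-Glo) of KB-V1 cells treated for 72 h at 37 degrees C in phenol-red-free DMEM containing 10% FBS.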
Active calls of the source: *; i = inactive; ? = inconclusive; nt = no result given; ! = a repeat was not active; [ ] = remark or other dose. Rows were chosen to be rich in hits. Some 8% of all compounds tested hit in one or more screens of this group. Calls come from the whole dose curve; as a rule, active = well fitted curve in the direction sought with a large enough effect; inconclusive = small, poorly fitted or top-dose-only effect, or another doubt; inactive = no such curve, though single readings can be large; an effect the other way counts as inactive or inconclusive. Potency is the fitted concentration of half-maximal effect.

SMILES	MCF10A rerep	KB-3-1 tox	HT1080 IDH1KD tx	HT1080-NT tox	SW480 rerep	KB-V1 MDR tox
COc1cccc(CNc2nc3cc(-c4cccc(Cl)c4)sc3c(=O)n2C)c1OC	nt	14.6µM*	-7.2%	-4.4%	nt	8.2µM*
COc1ccc(-c2ccc([C@H]3[C@H]4C=CC[C@@H](C)[C@@H]4C(=O)N3Cc3ccccc3)c(F)c2)cc1OC	-8.1%	?	?	?	9.3%[9.22 µM]	?
Cc1ccc(C(C)C)c(OC/C(O)=C(\C#N)c2nc3ccccc3[nH]2)c1	16.4µM*	i	?	?	?	?
COc1cccc(/C=N/NC(=O)c2ccc(-c3ccccc3)cc2)c1O	?	5.8µM*	?	?	?	?
CN(C)CCNC(=O)c1ccc(COc2ccc(Cl)cc2Cl)cc1	?	?	?	10µM*	?	18.4µM*
CCN1CCN(c2ccc(S(=O)(=O)N3CCCCC3)cc2NC(=O)COc2ccc(Cl)c(C)c2)CC1	1.1%	i	-14.3%	-4.0%	16.4µM*	i
COc1ccc(NC(=O)Cn2c(=O)n(Cc3ccco3)c(=O)c3sc4ccccc4c32)cc1Cl	nt	i	nt	nt	nt	i
Cc1cc(C)cc(-n2ncc3c2CCCC3NC(=O)c2ccccc2N2CCOCC2)c1 (centres undefined)	?	?	16.4µM*	?	20.6µM*	?
COc1ccc(/C=C(/CC(=O)Nc2ccccc2)c2nc3ccccc3s2)cc1	4.6%	i	-2.9%	-7.0%	3.4%	i
COc1cc2c(cc1NC(=O)COC(=O)CNC(=O)c1ccccc1)oc1ccccc12	-1.2%	i	-7.5%	-4.2%	-0.3%	i
Cc1cccc(-n2c3nc(=O)[nH]c(=O)c-3cc3ccc(Cl)cc32)c1C	nt	i	nt	nt	nt	i
COc1ccc(NC(=O)c2ccccc2SC)cc1OC	-13.6%	i	10.0%	8.3%	-5.2%	i
O=C(N1CCOCC1)N1CCC(c2nc(-c3ccc(S(=O)(=O)N4CCOCC4)cc3)no2)CC1	14.3%	i	5.4%	-4.0%	-1.0%	i
Cc1cccc(NC(=O)CN(C)S(=O)(=O)c2ccc(Cl)cc2)n1	-2.0%	i	-16.2%	1.1%	-7.1%	16.4µM*
COc1ccc(/C=C/c2ccc3c(Br)ccc(O)c3n2)cc1	23.1µM*	?	-13.0%	-0.5%	?	?
CCN(C(=O)Cn1cc(C(=O)c2ccc(F)cc2)c(=O)c2ccc(C)nc21)c1cccc(C)c1	nt	i	nt	nt	nt	i
CC(C)C[C@@H](CN1CCCC1CN1C(=S)NC[C@@H]1Cc1ccc(O)cc1)N1C[C@H](Cc2ccccc2)N(CC2CCCCCC2)C1=S (some centres undefined)	20.8%	i	-13.2%	-4.7%	-6.4%	?
N=c1c2c(n(Cc3cccc(Cl)c3)c3c1CCC3)CCCC2	-3.8%	?	10µM*	6.31µM*	2.6%	i
CCN1CCN(c2cc(=O)n(Cc3ccc(F)cc3)c(=O)[nH]2)CC1	3.2%	i	4.8%	2.4%	-9.1%	i
CNCCC=C1c2ccccc2CCc2ccccc21	?	i	?	23.1µM*	-76.7%	20.6µM*
CC(=O)Oc1ccc(-c2csnn2)cc1	9.2%	i	6.5%	8.6%	0.0%	i
CSc1nc2ccccc2cc1/C=C(\C#N)c1cccc(Cl)c1	8.2µM*	20.6µM*	4.61µM*	4.61µM*	?	?
CCOc1ccc2c(c1)c(=O)c(S(=O)(=O)c1ccccc1)cn2CC(=O)Nc1ccccc1OC	nt	i	nt	nt	nt	?
COc1cc(CN(C(=O)c2ccccc2)c2ccccn2)cc(OC)c1OC	nt	i	nt	nt	nt	i
O=C(N/N=C/C=C\c1ccccc1[N+](=O)[O-])c1cc(-c2ccc3ccccc3c2)n[nH]1	10.3µM*	i	14.6µM*	13µM*	8.2µM*	i
SMILES	MCF10A rerep	KB-3-1 tox	HT1080 IDH1KD tx	HT1080-NT tox	SW480 rerep	KB-V1 MDR tox
COc1ccc(NC(=O)CCn2c(-c3ccc(F)cc3)cc(C(C)=O)c2C)c(OC)c1	nt	i	nt	nt	nt	i
O=C(N[C@H]1CCC(=O)N([C@H](CSc2ccccc2)Cc2ccccc2)CC1)OCc1ccccc1	?	?	-11.5%	-9.2%	-6.0%	18.4µM*!
O=C(Cc1ccc(Cl)cc1)Nc1ccccc1C(=O)N1CCCC1	-2.5%	i	-0.4%	-3.7%	-2.8%	i
CC(C)OCCCNc1ncnc2sc3c(c12)CCCC3	nt	?	nt	nt	nt	i
Cc1nn(C(=O)c2cccc(Cl)c2)c(C)c1S(=O)(=O)N1CCOCC1	nt	i	nt	nt	nt	i
O=C(NCc1ccncc1)c1cccc(S(=O)(=O)NCc2ccccc2)c1	-3.8%	i	6.9%	1.1%	-8.8%	?
Cc1ccc(C)c(-n2sc3ccc(F)cc3c2=O)c1	?	i	?	20.6µM*	18.4µM*	i
CCOC(=O)c1cnc2nc(NCc3cccc(Br)c3)[nH]n2c1=O	nt	i	nt	nt	nt	i
CCCNc1nc(Nc2ccc([N+](=O)[O-])cc2)nc(N2CCOCC2)n1	nt	i	nt	nt	nt	i
Cc1ccc(-n2cc(-c3ccccc3)c3c(=O)[nH]cnc32)cc1	23.1µM*	i	1.5%	-3.7%	-6.9%	i
COc1ccccc1-c1nnc(SCC(=O)c2ccc(Cl)cc2)n1-c1ccccc1	nt	i	nt	nt	nt	?
Cc1cccc(C)c1Nc1nnc(SC/C(O)=C(\C#N)c2nc3ccccc3[nH]2)s1	?	i	-2.5%	-2.2%	?	i
COc1ccccc1NC(=O)CSc1nncn1-c1ccccc1	3.9%	i	1.9%	9.5%	2.0%	i
O=C(N/N=C/c1cccc([N+](=O)[O-])c1)c1ccc(COc2ccccc2-c2ccccc2)cc1	-5.3%	?	-1.6%	4.4%	1.2%	16.4µM*
COc1ccc(C(=O)N2c3ccccc3C(=O)OC2c2ccc3c(c2)OCO3)cc1 (centres undefined)	3.8%	i	-3.1%	-0.9%	4.9%	i
O=C(Nc1ccc(C(F)(F)F)cc1)c1ccccc1	6.2%	i	7.5%	49.1%	4.6%	i
N#C/C(=C\c1c[nH]c2ccccc12)C(=O)Nc1ncc(Cc2ccc(Cl)cc2Cl)s1	3.26µM*	i	?	?	?	?
COc1ccc(OC)c(/C=N/NC(=O)c2ccc(=O)[nH]n2)c1	-0.7%	i	-0.7%	-2.4%	-12.7%	?
Cc1ccc2[nH]c3c(c2c1)CCCC3=O	-3.8%	1.84µM*	-6.2%	-7.4%	4.3%	1.84µM*
Cc1cc(C(F)(F)F)n(-c2nc(C(=O)NN)cs2)n1	10.1%	i	-15.8%	-6.6%	-11.5%	i
COc1ccc(-c2cc(N)n(S(=O)(=O)c3c(F)c(F)c(F)c(F)c3F)n2)cc1OC	?	10.3µM*	3.98µM*	7.08µM*	?	9.2µM*
